Reference: the supplement of paper PMC11732987, “Enantioselective OTUD7B fragment discovery through chemoproteomics screening and high-throughput optimisation” (Communications Chemistry, 2025)

Assays:
Assay in all cases: log2 ratio of Biotin-Ahx-Ub-VS probe labelling (fragment/DMSO); higher = less target engagement (more negative = stronger competition), active = hit call of the paper (q ≤ 0.05, log2 ratio ≤ -1)
Details in all cases: compound concentration: 200 uM; treatment time: 3 h
[1] = target: T1, USP42 (UniProt Q9H9J4)
T1 sequence (whole entry): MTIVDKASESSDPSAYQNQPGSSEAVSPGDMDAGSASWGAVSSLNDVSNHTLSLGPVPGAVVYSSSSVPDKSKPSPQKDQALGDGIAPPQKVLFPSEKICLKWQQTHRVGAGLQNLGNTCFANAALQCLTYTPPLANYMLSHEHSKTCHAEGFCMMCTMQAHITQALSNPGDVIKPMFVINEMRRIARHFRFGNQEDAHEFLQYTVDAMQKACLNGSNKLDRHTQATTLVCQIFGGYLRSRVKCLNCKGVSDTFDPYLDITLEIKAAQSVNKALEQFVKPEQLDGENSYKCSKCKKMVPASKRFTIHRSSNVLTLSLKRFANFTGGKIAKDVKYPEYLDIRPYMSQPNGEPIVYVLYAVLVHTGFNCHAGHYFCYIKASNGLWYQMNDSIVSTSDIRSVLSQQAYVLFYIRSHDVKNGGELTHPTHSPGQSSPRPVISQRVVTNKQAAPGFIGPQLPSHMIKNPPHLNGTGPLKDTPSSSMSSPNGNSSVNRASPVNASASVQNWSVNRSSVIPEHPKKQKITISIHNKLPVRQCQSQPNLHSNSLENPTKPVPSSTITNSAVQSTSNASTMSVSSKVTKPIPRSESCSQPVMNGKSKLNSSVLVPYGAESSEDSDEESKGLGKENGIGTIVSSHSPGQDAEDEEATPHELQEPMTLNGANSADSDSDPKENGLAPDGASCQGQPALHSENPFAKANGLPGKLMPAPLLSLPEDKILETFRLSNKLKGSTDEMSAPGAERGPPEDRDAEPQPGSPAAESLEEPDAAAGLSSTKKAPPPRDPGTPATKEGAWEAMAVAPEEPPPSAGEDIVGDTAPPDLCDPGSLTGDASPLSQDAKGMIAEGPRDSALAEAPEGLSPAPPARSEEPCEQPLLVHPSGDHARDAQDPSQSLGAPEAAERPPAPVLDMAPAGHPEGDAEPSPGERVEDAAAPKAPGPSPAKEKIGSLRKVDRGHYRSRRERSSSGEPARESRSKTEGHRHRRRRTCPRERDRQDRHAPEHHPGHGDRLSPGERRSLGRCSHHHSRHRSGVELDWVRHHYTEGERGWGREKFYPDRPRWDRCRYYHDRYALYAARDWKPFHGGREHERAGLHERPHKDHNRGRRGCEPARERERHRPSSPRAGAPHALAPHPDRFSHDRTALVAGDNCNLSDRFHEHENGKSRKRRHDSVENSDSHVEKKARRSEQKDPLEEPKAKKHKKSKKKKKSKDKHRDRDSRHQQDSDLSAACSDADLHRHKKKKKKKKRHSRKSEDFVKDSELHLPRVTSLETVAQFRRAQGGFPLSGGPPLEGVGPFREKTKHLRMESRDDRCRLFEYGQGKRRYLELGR
How it was run: (§1)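 HEK293T lysate (495 µg per sample, in Tris/CHAPS/IGEPAL buffer with protease inhibitors) was exposed in triplicate for 3 h to fragment at 200 µM or to vehicle, then to Biotin-Ahx-Ub-VS at 0.5 µM final for 1 h. Labelled DUBs were enriched on NeutrAvidin, digested with LysC and trypsin, and analysed by diaPASEF LC-MS/MS. Spectronaut label-free quantities were normalised to the global median, and values are average log2 ratios of fragment over vehicle from an unpaired t-test. Only proteins with ≥2 unique peptides were used.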

[2] = target: USP46 (UniProt P62068)
Chain of USP46 (P62068 whole entry): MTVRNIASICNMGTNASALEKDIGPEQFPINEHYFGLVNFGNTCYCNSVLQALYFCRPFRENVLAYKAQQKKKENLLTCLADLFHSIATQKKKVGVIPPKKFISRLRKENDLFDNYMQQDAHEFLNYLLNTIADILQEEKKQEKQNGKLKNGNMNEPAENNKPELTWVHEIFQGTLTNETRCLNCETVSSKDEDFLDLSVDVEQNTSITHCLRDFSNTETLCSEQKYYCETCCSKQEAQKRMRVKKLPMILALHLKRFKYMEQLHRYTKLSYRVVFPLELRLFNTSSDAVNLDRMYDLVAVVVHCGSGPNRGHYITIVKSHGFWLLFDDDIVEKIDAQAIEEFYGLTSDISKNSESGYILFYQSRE
How it was run: as §1

[3] = target: T2, USP47 (UniProt Q96K76)
T2 sequence (whole entry): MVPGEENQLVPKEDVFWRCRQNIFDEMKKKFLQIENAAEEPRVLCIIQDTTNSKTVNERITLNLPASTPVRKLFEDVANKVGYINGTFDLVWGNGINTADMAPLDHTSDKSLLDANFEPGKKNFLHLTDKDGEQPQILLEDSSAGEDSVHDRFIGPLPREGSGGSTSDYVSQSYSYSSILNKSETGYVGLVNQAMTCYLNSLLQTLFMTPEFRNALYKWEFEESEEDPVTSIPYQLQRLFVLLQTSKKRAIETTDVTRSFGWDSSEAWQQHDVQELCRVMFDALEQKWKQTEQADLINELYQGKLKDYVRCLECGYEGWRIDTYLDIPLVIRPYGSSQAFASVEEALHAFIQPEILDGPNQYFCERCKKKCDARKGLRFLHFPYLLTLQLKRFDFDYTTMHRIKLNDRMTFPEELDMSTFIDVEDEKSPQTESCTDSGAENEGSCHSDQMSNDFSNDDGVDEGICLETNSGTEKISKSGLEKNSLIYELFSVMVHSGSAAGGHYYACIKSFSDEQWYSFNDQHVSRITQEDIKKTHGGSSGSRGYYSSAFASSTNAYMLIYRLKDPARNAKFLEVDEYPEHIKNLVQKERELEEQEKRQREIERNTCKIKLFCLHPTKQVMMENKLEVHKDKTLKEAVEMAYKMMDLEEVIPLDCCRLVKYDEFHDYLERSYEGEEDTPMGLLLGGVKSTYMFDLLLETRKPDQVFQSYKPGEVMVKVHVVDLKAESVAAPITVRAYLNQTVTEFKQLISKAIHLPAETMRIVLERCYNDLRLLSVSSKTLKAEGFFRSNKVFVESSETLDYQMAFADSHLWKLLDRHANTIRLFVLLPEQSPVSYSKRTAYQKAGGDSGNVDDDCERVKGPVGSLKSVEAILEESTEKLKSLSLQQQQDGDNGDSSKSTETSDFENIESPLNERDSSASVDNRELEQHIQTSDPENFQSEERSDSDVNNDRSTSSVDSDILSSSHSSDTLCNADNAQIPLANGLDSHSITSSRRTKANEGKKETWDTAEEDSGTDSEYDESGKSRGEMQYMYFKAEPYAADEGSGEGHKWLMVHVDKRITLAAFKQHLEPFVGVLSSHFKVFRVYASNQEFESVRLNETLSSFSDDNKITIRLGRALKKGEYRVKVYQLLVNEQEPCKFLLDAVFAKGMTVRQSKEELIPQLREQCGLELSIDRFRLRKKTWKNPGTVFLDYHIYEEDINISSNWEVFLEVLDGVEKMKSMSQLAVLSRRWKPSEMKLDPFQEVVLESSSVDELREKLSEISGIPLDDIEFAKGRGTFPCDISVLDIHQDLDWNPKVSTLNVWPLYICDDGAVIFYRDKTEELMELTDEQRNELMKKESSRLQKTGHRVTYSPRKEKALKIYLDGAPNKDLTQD
How it was run: as §1

[4] = target: T3, USP48 (UniProt Q86UV5)
T3 sequence (whole entry): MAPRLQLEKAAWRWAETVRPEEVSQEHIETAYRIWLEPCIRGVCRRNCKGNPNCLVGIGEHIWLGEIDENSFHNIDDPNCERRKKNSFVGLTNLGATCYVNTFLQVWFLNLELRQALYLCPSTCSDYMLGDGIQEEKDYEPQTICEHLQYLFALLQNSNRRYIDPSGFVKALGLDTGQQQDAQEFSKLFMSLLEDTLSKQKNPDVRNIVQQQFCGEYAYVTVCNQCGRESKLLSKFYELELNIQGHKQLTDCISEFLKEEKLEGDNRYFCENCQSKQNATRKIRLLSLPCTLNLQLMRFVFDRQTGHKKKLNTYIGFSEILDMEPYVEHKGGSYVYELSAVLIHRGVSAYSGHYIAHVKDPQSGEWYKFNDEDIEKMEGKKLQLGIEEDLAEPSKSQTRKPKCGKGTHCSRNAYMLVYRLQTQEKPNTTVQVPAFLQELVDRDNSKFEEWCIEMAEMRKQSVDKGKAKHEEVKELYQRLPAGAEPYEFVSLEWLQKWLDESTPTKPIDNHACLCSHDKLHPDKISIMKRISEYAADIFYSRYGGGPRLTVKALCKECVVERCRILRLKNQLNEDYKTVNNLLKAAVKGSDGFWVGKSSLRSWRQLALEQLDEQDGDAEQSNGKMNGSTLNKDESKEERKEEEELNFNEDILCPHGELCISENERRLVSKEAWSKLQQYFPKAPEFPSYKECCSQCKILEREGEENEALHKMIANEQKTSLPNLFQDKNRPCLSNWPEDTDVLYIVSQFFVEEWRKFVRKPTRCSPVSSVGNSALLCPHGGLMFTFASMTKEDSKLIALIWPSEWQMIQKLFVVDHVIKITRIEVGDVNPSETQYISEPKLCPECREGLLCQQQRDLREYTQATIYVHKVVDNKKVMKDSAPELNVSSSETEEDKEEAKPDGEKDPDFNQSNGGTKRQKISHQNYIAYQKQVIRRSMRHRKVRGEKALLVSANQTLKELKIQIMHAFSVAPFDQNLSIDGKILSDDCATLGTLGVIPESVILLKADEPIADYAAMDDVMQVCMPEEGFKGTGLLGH
How it was run: as §1

[5] = target: T4, USP5 (UniProt P45974)
T4 sequence (whole entry): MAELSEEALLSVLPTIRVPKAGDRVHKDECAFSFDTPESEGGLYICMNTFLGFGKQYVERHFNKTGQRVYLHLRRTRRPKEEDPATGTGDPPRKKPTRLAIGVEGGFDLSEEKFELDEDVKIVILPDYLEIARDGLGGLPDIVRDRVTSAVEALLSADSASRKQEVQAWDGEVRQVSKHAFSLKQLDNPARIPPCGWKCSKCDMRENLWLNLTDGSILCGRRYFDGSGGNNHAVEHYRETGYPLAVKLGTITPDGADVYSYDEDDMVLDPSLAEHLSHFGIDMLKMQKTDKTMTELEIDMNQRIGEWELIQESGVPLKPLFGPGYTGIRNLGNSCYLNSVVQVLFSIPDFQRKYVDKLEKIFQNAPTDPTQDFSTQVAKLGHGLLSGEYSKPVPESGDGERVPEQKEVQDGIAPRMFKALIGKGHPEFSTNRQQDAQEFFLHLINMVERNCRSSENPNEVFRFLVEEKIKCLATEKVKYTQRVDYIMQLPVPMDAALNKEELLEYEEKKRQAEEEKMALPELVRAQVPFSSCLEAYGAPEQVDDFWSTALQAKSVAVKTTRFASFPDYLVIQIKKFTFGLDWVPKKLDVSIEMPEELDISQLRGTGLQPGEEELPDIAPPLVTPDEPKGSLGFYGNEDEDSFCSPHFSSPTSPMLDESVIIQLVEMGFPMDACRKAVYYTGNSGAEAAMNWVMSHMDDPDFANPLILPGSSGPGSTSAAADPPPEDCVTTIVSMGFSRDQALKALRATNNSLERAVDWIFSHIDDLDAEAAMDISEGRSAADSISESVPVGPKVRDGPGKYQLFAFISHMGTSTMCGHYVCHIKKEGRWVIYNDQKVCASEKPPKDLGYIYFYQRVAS
How it was run: as §1

[6] = target: USP54 (UniProt Q70EL1)
Chain of USP54 (Q70EL1 whole entry): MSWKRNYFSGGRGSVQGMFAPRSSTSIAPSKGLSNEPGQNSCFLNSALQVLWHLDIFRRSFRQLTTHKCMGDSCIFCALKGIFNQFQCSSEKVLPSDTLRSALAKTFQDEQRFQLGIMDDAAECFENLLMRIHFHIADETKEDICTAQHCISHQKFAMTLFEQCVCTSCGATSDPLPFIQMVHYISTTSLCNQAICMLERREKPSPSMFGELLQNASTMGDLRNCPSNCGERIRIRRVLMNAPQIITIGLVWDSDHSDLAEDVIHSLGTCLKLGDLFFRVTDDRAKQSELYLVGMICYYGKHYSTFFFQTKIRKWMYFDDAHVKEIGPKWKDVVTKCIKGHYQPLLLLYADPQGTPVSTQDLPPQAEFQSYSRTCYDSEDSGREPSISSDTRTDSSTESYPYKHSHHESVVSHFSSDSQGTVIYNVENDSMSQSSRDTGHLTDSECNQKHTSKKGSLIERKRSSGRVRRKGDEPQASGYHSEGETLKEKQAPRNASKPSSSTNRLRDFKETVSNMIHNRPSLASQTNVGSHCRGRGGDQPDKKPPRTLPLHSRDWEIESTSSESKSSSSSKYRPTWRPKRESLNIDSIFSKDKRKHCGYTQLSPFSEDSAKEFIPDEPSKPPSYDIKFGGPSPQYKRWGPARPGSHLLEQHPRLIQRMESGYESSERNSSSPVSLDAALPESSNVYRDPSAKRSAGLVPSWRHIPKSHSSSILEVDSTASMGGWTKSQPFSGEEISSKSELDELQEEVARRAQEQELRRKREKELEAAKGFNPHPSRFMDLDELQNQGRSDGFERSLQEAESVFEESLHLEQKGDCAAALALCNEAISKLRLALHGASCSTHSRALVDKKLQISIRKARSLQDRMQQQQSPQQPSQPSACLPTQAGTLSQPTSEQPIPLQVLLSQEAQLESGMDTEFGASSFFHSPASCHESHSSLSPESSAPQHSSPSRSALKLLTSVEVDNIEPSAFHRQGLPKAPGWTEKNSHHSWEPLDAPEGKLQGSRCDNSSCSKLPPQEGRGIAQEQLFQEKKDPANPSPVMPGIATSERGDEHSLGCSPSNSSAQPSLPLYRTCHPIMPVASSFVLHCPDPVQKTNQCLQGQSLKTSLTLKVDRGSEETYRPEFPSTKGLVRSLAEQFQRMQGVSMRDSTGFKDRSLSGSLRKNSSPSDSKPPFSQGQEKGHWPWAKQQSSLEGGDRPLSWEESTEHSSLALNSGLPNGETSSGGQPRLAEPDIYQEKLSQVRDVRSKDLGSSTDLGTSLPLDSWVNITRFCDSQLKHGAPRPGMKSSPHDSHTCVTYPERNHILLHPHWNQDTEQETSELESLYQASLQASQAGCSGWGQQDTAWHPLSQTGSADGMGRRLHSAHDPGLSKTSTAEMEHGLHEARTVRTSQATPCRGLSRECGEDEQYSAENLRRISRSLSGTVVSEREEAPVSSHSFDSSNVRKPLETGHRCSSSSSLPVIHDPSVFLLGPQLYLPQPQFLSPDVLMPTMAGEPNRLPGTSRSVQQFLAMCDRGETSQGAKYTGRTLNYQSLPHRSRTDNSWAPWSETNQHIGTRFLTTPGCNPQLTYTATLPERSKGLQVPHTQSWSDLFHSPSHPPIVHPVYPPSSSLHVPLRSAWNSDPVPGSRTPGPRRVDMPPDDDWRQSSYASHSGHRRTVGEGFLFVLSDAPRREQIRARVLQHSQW
How it was run: as §1

[7] = target: USP7 (UniProt Q93009)
Chain of USP7 (Q93009 whole entry, looked up): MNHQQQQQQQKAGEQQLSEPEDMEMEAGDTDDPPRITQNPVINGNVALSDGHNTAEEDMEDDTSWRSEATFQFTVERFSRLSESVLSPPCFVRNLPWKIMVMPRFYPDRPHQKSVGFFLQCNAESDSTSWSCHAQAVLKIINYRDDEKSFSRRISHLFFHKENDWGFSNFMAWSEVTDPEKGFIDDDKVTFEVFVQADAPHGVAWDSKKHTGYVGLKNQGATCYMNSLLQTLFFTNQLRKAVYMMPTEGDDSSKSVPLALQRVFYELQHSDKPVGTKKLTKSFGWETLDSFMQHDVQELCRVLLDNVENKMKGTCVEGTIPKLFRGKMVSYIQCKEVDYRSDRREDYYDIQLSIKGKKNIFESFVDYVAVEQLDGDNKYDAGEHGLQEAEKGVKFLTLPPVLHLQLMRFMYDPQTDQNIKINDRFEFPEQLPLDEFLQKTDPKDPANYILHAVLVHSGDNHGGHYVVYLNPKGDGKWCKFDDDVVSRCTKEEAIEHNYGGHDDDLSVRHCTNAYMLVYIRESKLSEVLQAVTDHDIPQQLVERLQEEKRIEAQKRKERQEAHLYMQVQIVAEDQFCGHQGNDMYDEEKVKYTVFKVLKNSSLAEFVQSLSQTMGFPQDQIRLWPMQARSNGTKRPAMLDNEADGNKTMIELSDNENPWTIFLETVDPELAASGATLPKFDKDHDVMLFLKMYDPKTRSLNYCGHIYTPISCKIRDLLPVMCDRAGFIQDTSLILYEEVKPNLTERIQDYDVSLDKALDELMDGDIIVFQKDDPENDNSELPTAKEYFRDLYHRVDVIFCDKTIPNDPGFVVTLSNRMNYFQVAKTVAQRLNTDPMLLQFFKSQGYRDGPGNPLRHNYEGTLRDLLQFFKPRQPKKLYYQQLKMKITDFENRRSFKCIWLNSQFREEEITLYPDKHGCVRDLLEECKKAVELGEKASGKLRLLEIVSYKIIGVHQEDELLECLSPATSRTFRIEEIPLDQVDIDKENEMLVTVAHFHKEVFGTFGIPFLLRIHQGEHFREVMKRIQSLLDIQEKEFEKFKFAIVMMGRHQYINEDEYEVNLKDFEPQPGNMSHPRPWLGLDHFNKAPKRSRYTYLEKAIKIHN
How it was run: as §1

[8] = target: T5, USP8 (UniProt P40818)
T5 sequence (whole entry): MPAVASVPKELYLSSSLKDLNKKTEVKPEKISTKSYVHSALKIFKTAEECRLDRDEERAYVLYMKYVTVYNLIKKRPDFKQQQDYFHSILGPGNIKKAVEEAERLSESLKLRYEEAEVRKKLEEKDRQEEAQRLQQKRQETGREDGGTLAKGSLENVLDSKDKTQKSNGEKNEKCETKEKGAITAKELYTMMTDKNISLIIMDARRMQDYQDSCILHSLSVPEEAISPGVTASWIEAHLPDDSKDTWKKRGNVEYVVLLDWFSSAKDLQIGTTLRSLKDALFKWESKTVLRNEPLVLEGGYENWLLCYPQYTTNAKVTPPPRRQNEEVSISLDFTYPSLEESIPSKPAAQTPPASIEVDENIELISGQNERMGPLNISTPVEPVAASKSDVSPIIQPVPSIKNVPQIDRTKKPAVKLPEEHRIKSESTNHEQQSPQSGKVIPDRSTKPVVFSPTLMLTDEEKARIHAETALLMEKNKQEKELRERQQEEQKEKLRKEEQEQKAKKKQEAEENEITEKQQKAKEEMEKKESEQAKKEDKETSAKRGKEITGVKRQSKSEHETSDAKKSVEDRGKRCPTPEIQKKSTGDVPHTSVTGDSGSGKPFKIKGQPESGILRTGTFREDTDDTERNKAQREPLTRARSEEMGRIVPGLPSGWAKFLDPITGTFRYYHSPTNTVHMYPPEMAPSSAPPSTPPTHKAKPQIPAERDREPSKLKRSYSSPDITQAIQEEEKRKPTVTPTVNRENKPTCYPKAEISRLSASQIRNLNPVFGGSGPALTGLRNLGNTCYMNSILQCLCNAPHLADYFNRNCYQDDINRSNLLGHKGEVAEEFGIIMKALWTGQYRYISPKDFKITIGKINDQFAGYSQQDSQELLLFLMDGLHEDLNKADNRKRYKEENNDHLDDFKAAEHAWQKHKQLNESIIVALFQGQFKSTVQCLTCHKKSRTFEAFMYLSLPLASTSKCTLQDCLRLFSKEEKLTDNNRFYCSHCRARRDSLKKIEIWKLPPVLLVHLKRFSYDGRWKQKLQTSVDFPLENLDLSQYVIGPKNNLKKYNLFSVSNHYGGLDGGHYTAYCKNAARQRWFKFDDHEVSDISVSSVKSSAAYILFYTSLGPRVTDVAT
How it was run: as §1

Measured: log2 ratio of Biotin-Ahx-Ub-VS probe labelling

Cl.O=C(CCl)N1CCN(Cc2ccccc2)CC1
inactive: [1] 0.128 | [2] -0.101 | [3] -0.389 | [4] -0.499 | [5] -0.052 | [6] 0.13 | [7] -0.607 | [8] -0.333
